Assay results published in PubChem BioAssay AID1159580 (chemical genetic matrix, 2015).
The campaign covered roughly 5,500 compounds. About 2,000 (36%) were called active. Roughly 18% stayed inconclusive and do not appear here. Cut-off read from the data, not from the text of the source: active = normalized growth mostly below about 0.91 (no sharp cut-off); inconclusive = no clear call, values can overlap the other calls; inactive = mostly above about 0.92. Some of the results follow.

Experiment: chemical genetic growth profiling, strain panel (AID 1159580);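 note: tested at 20 µM; growth read once vehicle control cultures reached saturation at 30 °C; 1 = growth at the plate median or of vehicle wells; lower values mean less growth of the strain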
Conditions: growth OD

Measured: normalized growth

O=C(N[C@@H](CO)[C@H](O)c1ccc([N+](=O)[O-])cc1)C(Cl)Cl
inactive: S. cerevisiae deletion strains, locus YJR075W, strain HOC1, hits give low values 1.02 | S. cerevisiae deletion strains, locus YKL009W, strain mrt4, hits give low values 1.01 | S. cerevisiae deletion strains, locus YKL068W, hits give low values 1 | S. cerevisiae deletion strains, locus YKL085W, strain MDH1 (second series), hits give low values 1 | S. cerevisiae deletion strains, locus YKL085W, strain MDH1, hits give low values 1 | S. cerevisiae deletion strains, locus YKL160W, strain elf1, hits give low values 1.04 | S. cerevisiae deletion strains, locus YKL190W, strain CNB1, hits give low values 1 | S. cerevisiae deletion strains, locus YKR001C, strain vps1, hits give low values 1 | S. cerevisiae deletion strains, locus YKR026C, strain gcn3, hits give low values 1.04 | S. cerevisiae deletion strains, locus YKR091W, strain srl3, hits give low values 0.999 | S. cerevisiae deletion strains, locus YLL001W, strain dnm1, hits give low values 1.01 | S. cerevisiae deletion strains, locus YLL026W, hits give low values 0.998 | S. cerevisiae deletion strains, locus YLL041C, strain sdh2, hits give low values 1.01 | S. cerevisiae deletion strains, locus YLR027C, strain aat2, hits give low values 1.02 | S. cerevisiae deletion strains, locus YLR039C, strain RIC1, hits give low values 1.01 | S. cerevisiae deletion strains, locus YLR058C, strain SHM2, hits give low values 1 | S. cerevisiae deletion strains, locus YLR102C, strain apc9, hits give low values 1.01 | S. cerevisiae deletion strains, locus YLR113W, strain HOG1, hits give low values 0.972 | S. cerevisiae deletion strains, locus YLR221C, strain rsa3, hits give low values 1.02 | S. cerevisiae deletion strains, locus YLR258W, strain gsy2, hits give low values 1.01 | S. cerevisiae deletion strains, locus YLR262C, strain YPT6 (second series), hits give low values 1.01 | S. cerevisiae deletion strains, locus YLR262C, strain YPT6, hits give low values 1.03 | S. cerevisiae deletion strains, locus YLR268W, strain sec22, hits give low values 1.05 | S. cerevisiae deletion strains, locus YLR320W, strain mms22, hits give low values 1 | S. cerevisiae deletion strains, locus YLR330W, strain CHS5, hits give low values 0.999 | S. cerevisiae deletion strains, locus YLR342W, strain FKS1 (second series), hits give low values 1.01 | S. cerevisiae deletion strains, locus YLR342W, strain FKS1, hits give low values 1.01 | S. cerevisiae deletion strains, locus YLR357W, strain rsc2, hits give low values 1.08 | S. cerevisiae deletion strains, locus YLR370C, strain arc18, hits give low values 1.02 | S. cerevisiae deletion strains, locus YLR371W, strain rom2, hits give low values 1.02 | S. cerevisiae deletion strains, locus YLR384C, strain iki3, hits give low values 1.02 | S. cerevisiae deletion strains, locus YLR418C, strain cdc73, hits give low values 1.01 | S. cerevisiae deletion strains, locus YML016C, strain PPZ1, hits give low values 1 | S. cerevisiae deletion strains, locus YML032C, strain rad52, hits give low values 1.03 | S. cerevisiae deletion strains, locus YML120C, strain ndi1, hits give low values 1 | S. cerevisiae deletion strains, locus YML124C, strain tub3, hits give low values 1 | S. cerevisiae deletion strains, locus YMR058W, strain fet3, hits give low values 1.01 | S. cerevisiae deletion strains, locus YMR078C, strain ctf18, hits give low values 1.01 | S. cerevisiae deletion strains, locus YMR125W, strain sto1, hits give low values 1.02 | S. cerevisiae deletion strains, locus YMR129W, hits give low values 1.02 | S. cerevisiae deletion strains, locus YMR205C, strain PFK2, hits give low values 1 | S. cerevisiae deletion strains, locus YMR223W, strain ubp8, hits give low values 0.974 | S. cerevisiae deletion strains, locus YMR231W, strain pep5, hits give low values 1.02 | S. cerevisiae deletion strains, locus YMR263W, strain SAP30, hits give low values 1.02 | S. cerevisiae deletion strains, locus YMR307W, strain GAS1, hits give low values 0.986 | S. cerevisiae deletion strains, locus YNL067W, strain RPL9B, hits give low values 1.03 | S. cerevisiae deletion strains, locus YNL071W, strain lat1, hits give low values 1.02 | S. cerevisiae deletion strains, locus YNL128W, strain TEP1, hits give low values 1.01 | S. cerevisiae deletion strains, locus YNL153C, strain GIM3, hits give low values 1.03 | S. cerevisiae deletion strains, locus YNL183C, strain NPR1, hits give low values 0.921 | S. cerevisiae deletion strains, locus YNL209W, strain ssb2, hits give low values 1.03 | S. cerevisiae deletion strains, locus YNL233W, strain BNI4, hits give low values 1.02 | S. cerevisiae deletion strains, locus YNL248C, strain rpa49, hits give low values 1.04 | S. cerevisiae deletion strains, locus YNL250W, strain rad50, hits give low values 1 | S. cerevisiae deletion strains, locus YNL271C, strain bni1, hits give low values 1.01 | S. cerevisiae deletion strains, locus YNL298W, strain CLA4, hits give low values 1.02 | S. cerevisiae deletion strains, locus YNL307C, strain MCK1, hits give low values 1.01 | S. cerevisiae deletion strains, locus YNL322C, strain KRE1 (second series), hits give low values 1.04 | S. cerevisiae deletion strains, locus YNL322C, strain KRE1, hits give low values 0.999 | S. cerevisiae deletion strains, locus YNR049C, strain mso1, hits give low values 1.01 | S. cerevisiae deletion strains, locus YNR052C, strain pop2, hits give low values 1.01 | S. cerevisiae deletion strains, locus YOL006C, strain TOP1, hits give low values 1.1 | S. cerevisiae deletion strains, locus YOL012C, strain htz1 1.24 | S. cerevisiae deletion strains, locus YOL147C, strain pex11, hits give low values 1.03 | S. cerevisiae deletion strains, locus YOR001W, strain rrp6, hits give low values 1.02 | S. cerevisiae deletion strains, locus YOR061W, strain CKA2, hits give low values 1.01 | S. cerevisiae deletion strains, locus YOR069W, strain VPS5, hits give low values 1 | S. cerevisiae deletion strains, locus YOR070C, strain gyp1, hits give low values 1 | S. cerevisiae deletion strains, locus YOR080W, strain dia2, hits give low values 1.02 | S. cerevisiae deletion strains, locus YOR083W, strain WHI5, hits give low values 0.984 | S. cerevisiae deletion strains, locus YOR106W, strain vam3, hits give low values 1.02 | S. cerevisiae deletion strains, locus YOR136W, strain idh2, hits give low values 0.998 | S. cerevisiae deletion strains, locus YOR144C, strain elg1, hits give low values 1.01 | S. cerevisiae deletion strains, locus YOR184W, strain ser1, hits give low values 1 | S. cerevisiae deletion strains, locus YOR231W, strain MKK1, hits give low values 0.956 | S. cerevisiae deletion strains, locus YOR265W, strain rbl2, hits give low values 1.02 | S. cerevisiae deletion strains, locus YOR270C, strain vph1, hits give low values 1.07 | S. cerevisiae deletion strains, locus YOR290C, strain snf2, hits give low values 1.02 | S. cerevisiae deletion strains, locus YOR316C, strain cot1, hits give low values 1.01 | S. cerevisiae deletion strains, locus YPL051W, strain arl3, hits give low values 1.02 | S. cerevisiae deletion strains, locus YPL055C, strain LGE1, hits give low values 0.986 | S. cerevisiae deletion strains, locus YPL078C, strain atp4, hits give low values 1.03 | S. cerevisiae deletion strains, locus YPL106C, strain sse1, hits give low values 1.01 | S. cerevisiae deletion strains, locus YPL240C, strain hsp82, hits give low values 1.01 | S. cerevisiae deletion strains, locus YPL241C, strain CIN2, hits give low values 1 | S. cerevisiae deletion strains, locus YPL256C, strain CLN2, hits give low values 0.955 | S. cerevisiae deletion strains, locus YPR119W, strain clb2, hits give low values 1 | S. cerevisiae deletion strains, locus YPR141C, strain kar3, hits give low values 0.995 | S. cerevisiae deletion strains, locus YPR163C, strain tif3, hits give low values 1.02 | S. cerevisiae deletion strains, locus YPR167C, strain met16, hits give low values 0.999 | S. cerevisiae deletion strains, strain wtn01, hits give low values 1.04 | S. cerevisiae strains, strain wild type, hits give low values 1
